High-throughput results: PubChem, Broad Institute
CD40 NFkB inh – inhibitors of CD40-induced NF-kB signaling, primary screen, BL2 cells, luciferase reporter, single point. CD40L-induced, 4 h. inhibition, % at 10 µM. hit rate 0.94% among 83,000. AID 1053188, 2014;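 active means mean inhibition of at least 50% with a set share of replicates also reaching that level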;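 further: 0% = neutral control wells and 100% = IKK inhibitor VII at 50 µM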
Numbers without * were called inactive; [ ] = another dose, or the depositor's remark. The sample as a whole holds a higher share of hits than the screen did.

SMILES	CD40 NFkB inh
CO[C@H]1CN(C)C(=O)c2cc(NS(C)(=O)=O)ccc2OC[C@@H](C)N(C(=O)C2CCOCC2)C[C@@H]1C	-13[25 µM]
N#C[C@H]1[C@@H](c2ccc(C#CC3CC3)cc2)[C@H](CO)N1S(=O)(=O)c1ccccc1	6
C[C@H]1CN([C@@H](C)CO)C(=O)c2c(c3ccccc3n2C)-c2ccccc2CO[C@H]1CN(C)C(=O)CCN(C)C	9
O=C(C[C@H]1C[C@@H]2c3cc(NC(=O)c4cccnc4)ccc3O[C@@H]2[C@@H](CO)O1)NC1CCCCC1	-12[25 µM]
O=C1CNC[C@@H]2[C@H](c3ccc(C4=CCCC4)cc3)[C@@H](CO)N12	-10[25 µM]
O=C(Nc1ccccc1F)N1CC(=O)N2[C@H](CO)[C@H](c3ccc(-c4cccnc4)cc3)[C@@H]2C1	-8[25 µM]
COc1ccc(S(=O)(=O)N(C)C[C@H]2OCCCC[C@H](C)Oc3ccc(NC(=O)Nc4ccc(F)cc4)cc3C(=O)N([C@H](C)CO)C[C@@H]2C)cc1	4
C(=Cc1c[nH]c2ccccc12)c1nccc2ccccc12	62*
CO[C@H](CN(C)S(=O)(=O)c1ccc(Cl)cc1)[C@H](C)CN([C@H](C)CO)S(=O)(=O)c1cccc(Cl)c1	11
CCC(=O)N1[C@H](C(=O)N2CCCCC2)[C@@H](CO)[C@@H]2Cn3c(ccc(-c4cccc(F)c4)c3=O)[C@@H]21	-20[25 µM]
CCS(=O)(=O)N1[C@H](CO)[C@H](c2ccccc2)[C@@H]1CN(C)Cc1ccccn1	3[25 µM]
CCNC(=O)[C@H]1[C@H](CO)[C@H]2Cn3c(ccc(-c4ccc(F)cc4)c3=O)[C@H]2N1C	-8
N#C[C@@H]1[C@H](c2ccc(-c3cccc(F)c3)cc2)[C@H](CO)N1C(=O)NC1CCCCC1	12
C[C@H](CO)N1C[C@H](C)[C@@H](CN(C)Cc2ccc3c(c2)OCCN3C)OCc2cn(nn2)CCCC1=O	-3[25 µM]
c1ccc2nc(-c3nc4ccccc4[nH]3)ccc2c1	78*
O=C(c1ccccc1F)N1CC[C@@H]2[C@H](CO)Nc3ccc(C#Cc4ccccc4)cc3[C@@H]21	-5
C[C@H](CO)N1C[C@H](C)[C@@H](CN(C)C(=O)Nc2ccccc2C(F)(F)F)OCc2ccccc2-c2c(n(C)c3ccccc23)C1=O	8[25 µM]
N#Cc1ccc(-c2cccc(-c3nc(C(=O)O)cc4c3[C@@H](CCO)N(CC3CCOCC3)C4)c2)cc1	4[25 µM]
C[C@@H]1CCCCO[C@@H](CN(C)S(=O)(=O)c2ccccc2)[C@@H](C)CN([C@@H](C)CO)C(=O)c2cc(NC(=O)Nc3ccc4c(c3)OCO4)ccc2O1	11[25 µM]
CCC(=O)NC(c1ccccc1OC)c1ccc2cccnc2c1O (stereo not drawn)	88*
C[C@@H]1CN([C@@H](C)CO)C(=O)c2c(c3ccccc3n2C)-c2ccccc2CO[C@H]1CN(C)Cc1cccc(C(=O)Nc2ccccc2N)c1	60*[25 µM]
C[C@]12CCC3C(CC=C4C[C@@H](O)CC[C@@]43C)C1CCC2[C@]1(C)CCC(=O)O1 (stereo partly drawn)	-7
CCCN1CCC2(CC1)CN(Cc1ccccc1OC)[C@H](CO)c1c2c2ccc(OC)cc2n1C	-105
O=C(O)c1cccc2cccnc12	4
S=C(N/N=C1\CCc2ccccc21)NC1CCCCC1	62*
SMILES	CD40 NFkB inh
CCOC(=O)C1CCN(C2CCN(Cc3nc(-c4ccccc4)no3)CC2)CC1	4
COC(=O)C1CC2=CC(=O)CCC2(C)C23OC2CC2(C)C(CCC24CCC(=O)O4)C13 (stereo not drawn)	2[25 µM]
O=C(Nc1ccccc1)N1CCCCN2[C@@H](CO)[C@@H](c3ccc(C#Cc4ccccc4)cc3)[C@@H]2C1	28
COC(=O)c1ccc(CSCc2ccc(C(=O)OC)o2)o1	12
C[N+](C)(C)CCC(=O)N1C/C(=C/c2ccccc2)C(=O)/C(=C\c2ccccc2)C1	-60
CC(=O)N1[C@@H](CO)[C@@H](c2ccc(C3=CCCC3)cc2)C12CN(C(=O)NC(C)C)C2	-5[25 µM]
COc1ccc(-c2ccc([C@H]3[C@@H](C#N)N(C(=O)c4cccc(F)c4)[C@H]3CO)cc2)cc1	57*[25 µM]
Cc1ccc(C2(C)NC(=O)N(CC(=O)Nc3cccnc3Cl)C2=O)cc1 (stereo not drawn)	26*
COc1cccc(C(=O)N2C[C@@H]3[C@H](c4ccccc42)[C@@H](CO)N3C(=O)c2ccc(F)cc2)c1	1
C[C@H](CO)N1C[C@H](C)[C@@H](CN(C)Cc2ccc(C(F)(F)F)cc2)Oc2ccc(NS(=O)(=O)c3ccc(Cl)cc3)cc2CC1=O	52*
N#C[C@H]1[C@@H](c2ccc(C#CC3CC3)cc2)[C@@H](CO)N1C(=O)Nc1ccc(F)cc1	2
O=C(C1COc2ccccc2O1)N1CCN(c2nc3ccc([N+](=O)[O-])cc3s2)CC1 (stereo not drawn)	4
CN1c2ccc(-c3cccc(C#N)c3)cc2[C@@H]2[C@@H](CCN2C(=O)C2CC2)[C@@H]1CO	0
Cc1ccc(S(=O)(=O)Nc2ccc3c(c2)C(=O)N([C@H](C)CO)C[C@H](C)[C@H](CN(C)S(=O)(=O)c2cccs2)OCCCC[C@H](C)O3)cc1	28[25 µM]
CC(=O)Nc1nccc(-c2cc(-c3ccccc3)no2)n1	-90
CC1CNCCN1S(=O)(=O)c1cccc2cnccc12 (stereo not drawn)	32*
C[C@@H]1CN([C@H](C)CO)C(=O)c2ccccc2-c2ccccc2CO[C@H]1CN(C)C(=O)Nc1cccc(F)c1	-8
CN(C)CC(=O)N1[C@@H]2c3ccc(-c4cccnc4)c(=O)n3C[C@H]1[C@H](CO)[C@H]2C(=O)NC1CCCC1	1[25 µM]
CC(C)(C)NC(=O)/C=C/c1cccs1	-12
CCC(=O)N1[C@H](CO)[C@H](c2ccccc2-c2cccc(C)c2)[C@@H]1C#N	2[25 µM]
Cc1nn2c(-c3cccnc3)ccnc2c1-c1ccccc1	-67
COc1ccc(CN(C)C[C@H]2OCCCC[C@H](C)Oc3ccc(NC(=O)C4CCCCC4)cc3C(=O)N([C@@H](C)CO)C[C@H]2C)cc1	-3[25 µM]
C[C@@H]1CN([C@@H](C)CO)C(=O)c2c(c3ccccc3n2C)-c2ccccc2CO[C@H]1CN(C)C(=O)Nc1cccc(Cl)c1Cl	41[25 µM]
CCSc1nc2c([nH]1)c(=O)n(C)c(=S)n2C	0
N#C[C@@H]1[C@H](c2ccc(C#Cc3ccccc3F)cc2)[C@H](CO)N1C(=O)c1cccnc1	11[25 µM]
SMILES	CD40 NFkB inh
CCOC(=O)c1c(-c2ccc(C)o2)csc1NC(=O)COC(=O)c1cccs1	80*
CCCNC(=O)[C@H]1[C@H](CO)[C@H]2Cn3c(cccc3=O)[C@H]2N1Cc1cccc(F)c1	1[25 µM]
c1ccc(OCCNc2ccn3nc(-c4ccccc4)cc3n2)cc1	-62
C[C@H](CO)N1C[C@H](C)[C@@H](CN(C)S(=O)(=O)Cc2ccccc2)OCc2ccccc2-c2c(n(C)c3ccccc23)C1=O	10
O=C(C[C@@H]1C[C@@H]2c3cc(NC(=O)C4CCOCC4)ccc3O[C@@H]2[C@H](CO)O1)NCc1ccc(Oc2ccccc2)cc1	4[25 µM]
CC(C)(C)[S@](=O)N1Cc2cc(C(=O)NCC(F)(F)F)nc(-c3cccc(-c4cccc(F)c4)c3)c2[C@@H]1CCO	80*[25 µM]
O=C(CN1C(=O)c2ccccc2S1(=O)=O)Nc1ncccn1	7
CC(C)NC(=O)N1[C@@H]2CN(C)C[C@H]1C2c1ccc(Br)cc1 (stereo partly drawn)	5
O=C(C[C@@H]1C[C@@H]2c3cc(NS(=O)(=O)c4ccc(F)cc4)ccc3O[C@@H]2[C@@H](CO)O1)N1CCc2ccccc2C1	22[25 µM]
CC1Cc2ccccc2N1c1ncnc(N)c1[N+](=O)[O-] (stereo not drawn)	54*
C[C@H]1CCCCO[C@H](CN(C)C(=O)C2CCCCC2)[C@@H](C)CN([C@@H](C)CO)C(=O)c2cc(NS(=O)(=O)c3ccccc3)ccc2O1	14[25 µM]
N#C[C@@H]1[C@@H](c2ccccc2C2=CCCCC2)[C@H](CO)N1C(=O)CN1CCOCC1	-9[25 µM]
Cc1cc(C(=O)Nc2cc(S(C)(=O)=O)ccc2Cl)no1	0
CN1c2ccc(-c3ccc(F)cc3)cc2[C@@H]2[C@@H](CCN2C(=O)c2ccc(F)cc2)[C@H]1CO	-1
